Measured values from PMC7862700, “An all-to-all approach to the identification of sequence-specific readers for epigenetic DNA modifications on cytosine”.

How the values were obtained:
Experiment in all cases: DAPPL (digital affinity profiling via proximity ligation, sequencing); 10 mM Tris-HCl pH 7.5, 50 mM NaCl, 1 mM DTT, 4% glycerol, room temperature, 30 min; GST-TFs on glutathione beads, 16-mer random dsDNA library, 0.1% formaldehyde crosslink after washing; high values mean tight binding
FLI1 = target: T1, FLI1 (Homo sapiens, UniProt Q01543 1-452); conditions: protein: recombinant; tags: N-terminal GST; dsDNA, one strand shown
T1 sequence: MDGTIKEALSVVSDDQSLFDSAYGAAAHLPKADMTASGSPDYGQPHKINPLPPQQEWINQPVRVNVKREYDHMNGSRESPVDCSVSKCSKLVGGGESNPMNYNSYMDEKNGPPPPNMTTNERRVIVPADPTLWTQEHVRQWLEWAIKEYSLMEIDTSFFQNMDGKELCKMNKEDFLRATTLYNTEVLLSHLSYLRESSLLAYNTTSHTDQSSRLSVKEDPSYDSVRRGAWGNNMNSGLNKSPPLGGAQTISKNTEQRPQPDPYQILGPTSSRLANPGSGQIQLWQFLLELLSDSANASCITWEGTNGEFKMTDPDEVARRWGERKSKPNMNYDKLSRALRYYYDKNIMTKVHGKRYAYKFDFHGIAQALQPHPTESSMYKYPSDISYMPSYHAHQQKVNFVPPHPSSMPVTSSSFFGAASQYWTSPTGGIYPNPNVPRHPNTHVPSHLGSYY
Procedure, shortened: (§1)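 Pools of DNA-barcoded human transcription factors, expressed in yeast as GST fusions on glutathione beads and combined with a tag-only sample, were incubated with 200 nmole of a 16-mer random double-stranded DNA library. Incubation took 30 min at room temperature in Tris/NaCl/DTT/glycerol buffer and was followed by washing, 0.1% formaldehyde crosslinking, proximity ligation (BsaI/T4 ligase, 1 h, 37 °C), PCR amplification and sequencing on an Illumina NextSeq500. Binding signal is the ratio of a hexamer's read frequency for a factor to its frequency for the tag-only sample.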

ELK1 = target: T2, ELK1 (Homo sapiens, UniProt P19419 1-428); conditions: protein: recombinant; tags: N-terminal GST; dsDNA, one strand shown
T2 sequence: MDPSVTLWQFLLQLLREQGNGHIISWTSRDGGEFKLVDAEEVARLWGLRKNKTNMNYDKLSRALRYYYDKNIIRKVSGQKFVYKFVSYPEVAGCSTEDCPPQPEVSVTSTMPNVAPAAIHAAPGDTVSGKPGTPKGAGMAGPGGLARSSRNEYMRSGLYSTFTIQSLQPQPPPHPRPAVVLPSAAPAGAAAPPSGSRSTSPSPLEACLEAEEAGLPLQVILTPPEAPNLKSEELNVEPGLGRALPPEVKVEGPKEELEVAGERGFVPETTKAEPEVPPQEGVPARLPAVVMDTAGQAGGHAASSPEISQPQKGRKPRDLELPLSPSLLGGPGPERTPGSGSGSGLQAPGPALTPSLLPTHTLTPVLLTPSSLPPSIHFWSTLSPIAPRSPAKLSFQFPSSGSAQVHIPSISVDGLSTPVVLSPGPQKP
Procedure, shortened: as §1

GABPA = target: T3, GABPA (Homo sapiens, UniProt Q06546 1-454); conditions: protein: recombinant; tags: N-terminal GST; dsDNA, one strand shown
T3 sequence: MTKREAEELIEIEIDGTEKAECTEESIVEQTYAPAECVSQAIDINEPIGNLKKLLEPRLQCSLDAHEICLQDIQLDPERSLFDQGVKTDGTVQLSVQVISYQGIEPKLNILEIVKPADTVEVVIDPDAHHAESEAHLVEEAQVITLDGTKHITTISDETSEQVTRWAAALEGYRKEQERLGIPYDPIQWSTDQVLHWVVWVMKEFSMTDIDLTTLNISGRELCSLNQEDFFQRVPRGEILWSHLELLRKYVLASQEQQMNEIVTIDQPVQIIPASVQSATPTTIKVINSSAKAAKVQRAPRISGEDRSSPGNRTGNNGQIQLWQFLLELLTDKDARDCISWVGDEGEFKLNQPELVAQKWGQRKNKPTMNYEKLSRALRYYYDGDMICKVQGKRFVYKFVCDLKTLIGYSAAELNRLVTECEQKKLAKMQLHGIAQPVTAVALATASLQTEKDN
Procedure, shortened: as §1

ERG = target: T4, ERG (Homo sapiens, UniProt P11308 1-479); conditions: protein: recombinant; tags: N-terminal GST; dsDNA, one strand shown
T4 sequence: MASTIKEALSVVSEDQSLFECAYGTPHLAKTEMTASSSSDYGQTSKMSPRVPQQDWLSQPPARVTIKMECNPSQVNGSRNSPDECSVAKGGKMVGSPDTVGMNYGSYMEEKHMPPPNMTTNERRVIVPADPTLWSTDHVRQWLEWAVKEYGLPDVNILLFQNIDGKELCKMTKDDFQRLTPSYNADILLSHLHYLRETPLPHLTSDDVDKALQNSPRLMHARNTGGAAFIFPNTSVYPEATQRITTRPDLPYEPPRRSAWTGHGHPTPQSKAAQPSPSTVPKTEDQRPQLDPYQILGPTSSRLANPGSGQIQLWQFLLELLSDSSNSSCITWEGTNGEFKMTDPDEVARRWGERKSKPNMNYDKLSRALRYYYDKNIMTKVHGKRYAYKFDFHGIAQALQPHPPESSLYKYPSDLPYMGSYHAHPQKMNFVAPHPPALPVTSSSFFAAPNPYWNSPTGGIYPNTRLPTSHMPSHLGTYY
Procedure, shortened: as §1

ELF1 = ELF1 (Homo sapiens, UniProt P32519 1-619); conditions: protein: recombinant; tags: N-terminal GST; dsDNA, one strand shown
Sequence of ELF1 (P32519 whole entry): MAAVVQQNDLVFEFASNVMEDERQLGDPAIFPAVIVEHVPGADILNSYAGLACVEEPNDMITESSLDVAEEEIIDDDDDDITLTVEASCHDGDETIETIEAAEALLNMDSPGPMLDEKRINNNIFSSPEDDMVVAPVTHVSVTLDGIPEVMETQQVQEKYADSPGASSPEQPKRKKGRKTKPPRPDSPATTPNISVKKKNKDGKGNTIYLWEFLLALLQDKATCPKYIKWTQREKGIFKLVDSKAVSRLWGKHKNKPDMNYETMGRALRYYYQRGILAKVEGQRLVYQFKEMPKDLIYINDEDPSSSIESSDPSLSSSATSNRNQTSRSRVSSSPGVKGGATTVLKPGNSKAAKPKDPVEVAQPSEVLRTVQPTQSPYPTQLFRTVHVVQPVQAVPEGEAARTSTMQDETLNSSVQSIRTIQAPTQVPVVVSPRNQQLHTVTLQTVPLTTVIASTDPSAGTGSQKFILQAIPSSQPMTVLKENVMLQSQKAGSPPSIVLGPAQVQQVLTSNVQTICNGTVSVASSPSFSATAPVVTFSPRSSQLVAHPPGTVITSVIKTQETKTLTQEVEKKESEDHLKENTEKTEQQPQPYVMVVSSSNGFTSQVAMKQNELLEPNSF
Procedure, shortened: as §1

EHF = target: T5, EHF (Homo sapiens, UniProt Q9NZC4 1-300); conditions: protein: recombinant; tags: N-terminal GST; dsDNA, one strand shown
T5 sequence: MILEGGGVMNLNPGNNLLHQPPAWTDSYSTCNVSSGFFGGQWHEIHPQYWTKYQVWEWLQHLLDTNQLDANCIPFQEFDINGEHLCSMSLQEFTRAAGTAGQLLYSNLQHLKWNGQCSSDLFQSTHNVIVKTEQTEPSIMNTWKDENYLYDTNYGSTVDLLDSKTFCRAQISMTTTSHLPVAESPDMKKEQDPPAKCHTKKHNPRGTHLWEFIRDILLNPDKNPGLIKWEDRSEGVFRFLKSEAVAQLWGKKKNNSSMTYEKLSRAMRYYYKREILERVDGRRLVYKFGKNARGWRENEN
Procedure, shortened: as §1

SPI1 = SPI1 (Homo sapiens, UniProt P17947 1-270); conditions: protein: recombinant; tags: N-terminal GST; dsDNA, one strand shown
Procedure, shortened: as §1

SPIB = SPIB (Homo sapiens, UniProt Q01892 1-262); conditions: protein: recombinant; tags: N-terminal GST; dsDNA, one strand shown
Sequence of SPIB (Q01892 whole entry): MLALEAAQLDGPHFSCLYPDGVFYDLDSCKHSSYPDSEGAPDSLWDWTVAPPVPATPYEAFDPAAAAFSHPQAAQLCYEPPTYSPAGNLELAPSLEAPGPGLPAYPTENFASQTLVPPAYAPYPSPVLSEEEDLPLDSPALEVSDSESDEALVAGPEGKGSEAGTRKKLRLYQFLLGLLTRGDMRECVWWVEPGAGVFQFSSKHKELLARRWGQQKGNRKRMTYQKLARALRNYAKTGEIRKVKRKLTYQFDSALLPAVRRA
Procedure, shortened: as §1

ELK3 = target: T6, ELK3 (Homo sapiens, UniProt P41970 1-407); conditions: protein: recombinant; tags: N-terminal GST; dsDNA, one strand shown
T6 sequence: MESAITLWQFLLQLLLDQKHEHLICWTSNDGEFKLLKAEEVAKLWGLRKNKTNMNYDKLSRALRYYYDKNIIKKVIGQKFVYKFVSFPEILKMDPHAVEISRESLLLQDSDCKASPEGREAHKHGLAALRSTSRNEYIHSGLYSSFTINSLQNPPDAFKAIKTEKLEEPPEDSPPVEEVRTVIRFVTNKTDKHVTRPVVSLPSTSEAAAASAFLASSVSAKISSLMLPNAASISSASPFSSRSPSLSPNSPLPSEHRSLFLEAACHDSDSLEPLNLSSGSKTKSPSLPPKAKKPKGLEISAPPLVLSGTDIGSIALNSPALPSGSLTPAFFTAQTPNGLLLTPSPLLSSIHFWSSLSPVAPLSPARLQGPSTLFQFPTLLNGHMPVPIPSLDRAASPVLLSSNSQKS
Procedure, shortened: as §1

FEV = target: T7, FEV (Homo sapiens, UniProt Q99581 1-238); conditions: protein: recombinant; tags: N-terminal GST; dsDNA, one strand shown
T7 sequence: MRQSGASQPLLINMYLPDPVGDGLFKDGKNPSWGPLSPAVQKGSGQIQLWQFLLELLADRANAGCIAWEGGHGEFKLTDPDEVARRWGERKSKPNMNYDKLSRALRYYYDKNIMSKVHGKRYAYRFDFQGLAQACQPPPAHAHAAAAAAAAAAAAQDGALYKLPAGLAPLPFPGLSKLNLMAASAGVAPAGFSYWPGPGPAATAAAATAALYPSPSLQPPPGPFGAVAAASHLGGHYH
Procedure, shortened: as §1

ETV5 = ETV5 (Homo sapiens, UniProt P41161 1-510); conditions: protein: recombinant; tags: N-terminal GST; dsDNA, one strand shown
Sequence of ETV5 (P41161 whole entry): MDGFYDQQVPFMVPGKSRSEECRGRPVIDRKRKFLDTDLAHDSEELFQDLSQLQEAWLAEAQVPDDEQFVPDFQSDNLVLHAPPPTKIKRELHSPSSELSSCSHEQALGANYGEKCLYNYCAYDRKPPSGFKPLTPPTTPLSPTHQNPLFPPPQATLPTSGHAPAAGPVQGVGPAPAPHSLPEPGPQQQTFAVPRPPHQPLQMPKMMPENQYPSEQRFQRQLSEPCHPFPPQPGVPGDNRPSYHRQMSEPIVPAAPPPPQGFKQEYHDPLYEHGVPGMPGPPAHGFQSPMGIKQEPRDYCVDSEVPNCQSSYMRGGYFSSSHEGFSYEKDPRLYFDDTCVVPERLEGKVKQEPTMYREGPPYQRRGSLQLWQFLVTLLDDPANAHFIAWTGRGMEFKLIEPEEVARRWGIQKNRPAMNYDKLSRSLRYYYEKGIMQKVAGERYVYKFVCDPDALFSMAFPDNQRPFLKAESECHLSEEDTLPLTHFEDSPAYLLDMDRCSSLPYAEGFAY
Procedure, shortened: as §1

HSF1 = HSF1 (Homo sapiens, UniProt Q00613 1-529); conditions: protein: recombinant; tags: N-terminal GST; chain copies: 3; dsDNA, one strand shown
Sequence of HSF1 (Q00613 whole entry): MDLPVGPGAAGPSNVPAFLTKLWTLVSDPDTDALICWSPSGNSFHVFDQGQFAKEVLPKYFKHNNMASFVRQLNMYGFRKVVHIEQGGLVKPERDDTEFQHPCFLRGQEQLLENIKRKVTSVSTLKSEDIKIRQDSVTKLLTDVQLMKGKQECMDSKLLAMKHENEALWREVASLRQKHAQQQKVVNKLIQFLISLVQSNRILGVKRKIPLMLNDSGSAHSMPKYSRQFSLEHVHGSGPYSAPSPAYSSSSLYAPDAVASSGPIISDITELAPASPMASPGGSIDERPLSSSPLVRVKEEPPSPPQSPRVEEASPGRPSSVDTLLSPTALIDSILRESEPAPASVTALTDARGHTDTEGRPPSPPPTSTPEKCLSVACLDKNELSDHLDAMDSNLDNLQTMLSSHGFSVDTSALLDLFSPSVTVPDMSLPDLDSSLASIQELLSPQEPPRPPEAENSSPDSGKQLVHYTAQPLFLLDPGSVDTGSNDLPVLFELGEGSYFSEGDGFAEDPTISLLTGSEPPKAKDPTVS
Procedure, shortened: as §1

SPIC = target: T8, SPIC (Homo sapiens, UniProt Q8N5J4 1-248); conditions: protein: recombinant; tags: N-terminal GST; dsDNA, one strand shown
T8 sequence: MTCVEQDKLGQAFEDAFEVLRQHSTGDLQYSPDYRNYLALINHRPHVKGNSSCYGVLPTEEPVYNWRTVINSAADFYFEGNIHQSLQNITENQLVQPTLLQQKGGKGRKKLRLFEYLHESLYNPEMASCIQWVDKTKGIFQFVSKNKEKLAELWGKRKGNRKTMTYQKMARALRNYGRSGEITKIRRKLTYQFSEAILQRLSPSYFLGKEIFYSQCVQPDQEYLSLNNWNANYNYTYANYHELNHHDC
Procedure, shortened: as §1

ELF4 = ELF4 (Homo sapiens, UniProt Q99607 1-663); conditions: protein: recombinant; tags: N-terminal GST; dsDNA, one strand shown
Sequence of ELF4 (Q99607 whole entry): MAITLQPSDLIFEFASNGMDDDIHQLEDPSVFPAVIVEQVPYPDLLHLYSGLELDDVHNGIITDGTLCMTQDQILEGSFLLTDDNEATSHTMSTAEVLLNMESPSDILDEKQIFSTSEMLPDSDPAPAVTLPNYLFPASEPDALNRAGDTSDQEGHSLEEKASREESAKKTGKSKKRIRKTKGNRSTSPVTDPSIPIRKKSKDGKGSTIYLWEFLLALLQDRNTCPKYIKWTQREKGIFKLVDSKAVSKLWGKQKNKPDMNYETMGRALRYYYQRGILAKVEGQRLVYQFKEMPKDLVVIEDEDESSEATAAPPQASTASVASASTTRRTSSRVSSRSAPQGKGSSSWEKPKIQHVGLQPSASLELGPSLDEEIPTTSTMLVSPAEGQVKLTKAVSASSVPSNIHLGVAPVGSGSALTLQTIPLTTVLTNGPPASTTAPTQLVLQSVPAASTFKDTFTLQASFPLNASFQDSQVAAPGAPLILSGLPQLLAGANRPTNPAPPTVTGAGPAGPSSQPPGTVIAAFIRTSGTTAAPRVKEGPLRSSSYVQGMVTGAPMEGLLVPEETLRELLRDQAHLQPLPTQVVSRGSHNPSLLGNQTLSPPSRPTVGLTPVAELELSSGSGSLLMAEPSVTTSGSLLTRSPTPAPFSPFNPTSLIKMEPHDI
Procedure, shortened: as §1

ELK4 = target: T9, ELK4 (Homo sapiens, UniProt P28324-2 1-405); conditions: protein: recombinant; tags: N-terminal GST; dsDNA, one strand shown
T9 sequence: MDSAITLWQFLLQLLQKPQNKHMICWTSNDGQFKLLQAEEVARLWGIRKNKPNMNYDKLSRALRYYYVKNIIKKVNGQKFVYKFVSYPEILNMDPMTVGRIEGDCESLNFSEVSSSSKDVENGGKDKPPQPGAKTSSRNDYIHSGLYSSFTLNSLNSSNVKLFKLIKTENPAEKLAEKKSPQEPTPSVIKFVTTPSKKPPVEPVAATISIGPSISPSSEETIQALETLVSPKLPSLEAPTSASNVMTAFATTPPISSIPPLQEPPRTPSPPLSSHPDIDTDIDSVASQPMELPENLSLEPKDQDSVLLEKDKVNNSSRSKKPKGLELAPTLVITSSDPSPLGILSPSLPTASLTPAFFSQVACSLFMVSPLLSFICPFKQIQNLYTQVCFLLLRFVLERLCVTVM
Procedure, shortened: as §1

ETV2 = target: T10, ETV2 (Homo sapiens, UniProt O00321 1-342); conditions: protein: recombinant; tags: N-terminal GST; dsDNA, one strand shown
T10 sequence: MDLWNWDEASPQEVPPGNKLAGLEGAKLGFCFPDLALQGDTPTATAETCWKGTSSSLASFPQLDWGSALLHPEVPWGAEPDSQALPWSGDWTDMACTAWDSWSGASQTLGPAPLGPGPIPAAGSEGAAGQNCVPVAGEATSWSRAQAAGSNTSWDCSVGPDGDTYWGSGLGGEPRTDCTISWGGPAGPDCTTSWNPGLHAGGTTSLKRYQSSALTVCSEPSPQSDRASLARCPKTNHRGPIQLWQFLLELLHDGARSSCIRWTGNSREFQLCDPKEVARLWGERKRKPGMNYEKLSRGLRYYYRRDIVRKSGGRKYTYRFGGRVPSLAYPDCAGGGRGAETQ
Procedure, shortened: as §1

ELF3 = target: T11, ELF3 (Homo sapiens, UniProt P78545 1-371); conditions: protein: recombinant; tags: N-terminal GST; dsDNA, one strand shown
T11 sequence: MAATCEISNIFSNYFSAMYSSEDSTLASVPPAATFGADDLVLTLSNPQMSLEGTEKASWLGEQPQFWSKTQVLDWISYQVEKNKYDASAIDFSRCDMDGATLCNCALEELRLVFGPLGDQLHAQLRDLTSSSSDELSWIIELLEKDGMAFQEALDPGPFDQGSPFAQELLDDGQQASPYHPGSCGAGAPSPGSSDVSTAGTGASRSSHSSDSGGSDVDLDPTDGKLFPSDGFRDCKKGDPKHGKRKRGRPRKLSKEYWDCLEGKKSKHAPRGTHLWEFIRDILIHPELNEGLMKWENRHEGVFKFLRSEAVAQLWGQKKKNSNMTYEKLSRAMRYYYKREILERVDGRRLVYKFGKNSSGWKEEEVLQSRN
Procedure, shortened: as §1

CRX = CRX (Homo sapiens, UniProt O43186 1-299); conditions: protein: recombinant; tags: N-terminal GST; dsDNA, one strand shown
Sequence of CRX (O43186 whole entry): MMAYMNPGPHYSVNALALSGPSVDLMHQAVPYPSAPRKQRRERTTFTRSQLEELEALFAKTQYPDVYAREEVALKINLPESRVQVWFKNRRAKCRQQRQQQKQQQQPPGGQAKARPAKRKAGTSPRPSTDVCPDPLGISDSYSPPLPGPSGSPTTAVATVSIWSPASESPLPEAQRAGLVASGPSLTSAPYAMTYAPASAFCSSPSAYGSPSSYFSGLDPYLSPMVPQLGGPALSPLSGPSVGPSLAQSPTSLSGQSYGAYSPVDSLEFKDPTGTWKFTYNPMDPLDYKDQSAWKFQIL
Procedure, shortened: as §1

ETV1 = ETV1 (Homo sapiens, UniProt P50549 1-477); conditions: protein: recombinant; tags: N-terminal GST; dsDNA, one strand shown
Sequence of ETV1 (P50549 whole entry): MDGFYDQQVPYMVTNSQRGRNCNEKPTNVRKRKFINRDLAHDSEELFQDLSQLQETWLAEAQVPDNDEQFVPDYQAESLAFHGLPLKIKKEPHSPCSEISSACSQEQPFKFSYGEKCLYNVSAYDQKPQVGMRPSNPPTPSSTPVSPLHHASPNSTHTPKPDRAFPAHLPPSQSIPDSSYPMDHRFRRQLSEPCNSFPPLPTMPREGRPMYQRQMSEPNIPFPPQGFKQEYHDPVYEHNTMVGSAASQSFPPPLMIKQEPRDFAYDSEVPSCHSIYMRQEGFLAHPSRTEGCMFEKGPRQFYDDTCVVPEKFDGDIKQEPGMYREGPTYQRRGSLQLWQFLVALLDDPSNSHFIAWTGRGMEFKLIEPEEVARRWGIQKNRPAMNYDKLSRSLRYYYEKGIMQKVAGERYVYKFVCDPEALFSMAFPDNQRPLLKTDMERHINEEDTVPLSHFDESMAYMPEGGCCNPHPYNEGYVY
Procedure, shortened: as §1

Sequence: AACGCT
- binding signal (FLI1): 1.16 fold enrichment (6-mer frequency, TF over GST control)
- binding signal (ELK1): 1.22 fold enrichment (6-mer frequency, TF over GST control)
- binding signal (GABPA): 1.22 fold enrichment (6-mer frequency, TF over GST control)
- binding signal (ERG): 1.19 fold enrichment (6-mer frequency, TF over GST control)
- binding signal (ELF1): 1.27 fold enrichment (6-mer frequency, TF over GST control)
- binding signal (EHF): 1.23 fold enrichment (6-mer frequency, TF over GST control)
- binding signal (SPI1): 1.17 fold enrichment (6-mer frequency, TF over GST control)
- binding signal (SPIB): 1.21 fold enrichment (6-mer frequency, TF over GST control)
- binding signal (ELK3): 1.2 fold enrichment (6-mer frequency, TF over GST control)
- binding signal (FEV): 1.18 fold enrichment (6-mer frequency, TF over GST control)
- binding signal (ETV5): 1.23 fold enrichment (6-mer frequency, TF over GST control)
- binding signal (HSF1): 1.06 fold enrichment (6-mer frequency, TF over GST control)
- binding signal (SPIC): 1.26 fold enrichment (6-mer frequency, TF over GST control)
- binding signal (ELF4): 1.27 fold enrichment (6-mer frequency, TF over GST control)
- binding signal (ELK4): 1.22 fold enrichment (6-mer frequency, TF over GST control)
- binding signal (ETV2): 1.24 fold enrichment (6-mer frequency, TF over GST control)
- binding signal (ELF3): 1.14 fold enrichment (6-mer frequency, TF over GST control)
- binding signal (CRX): 1.17 fold enrichment (6-mer frequency, TF over GST control)
- binding signal (ETV1): 1.2 fold enrichment (6-mer frequency, TF over GST control)
